Six1-Eya2 blk – qHTS Assay for Inhibitors of the Six1/Eya2 Interaction; Homeobox protein SIX1 (Homo sapiens) + Protein phosphatase EYA2 (Homo sapiens), …; AlphaScreen GST-Six1/His-Eya2 binding, biochemical; stronger effect = lower value; AID 651725, 2012; activity change, % (no concentration beside the values); 360,000 compounds, 0.56% hits; in the data active means activity change below about -65%; inconclusive means mostly about -30% to -63%
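Compounds are tested against tagged Six1 and Eya2 proteins bridged by glutathione donor and nickel acceptor beads; after a one-hour incubation at 37 °C without light, AlphaScreen emission is recorded.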
BAZ2B block – qHTS Assay for Inhibitors of BAZ2B | AlphaScreen BAZ2B-H3K14Ac peptide displacement | Potency, µM (doses to about 114 µM), hits mostly inhibitors | 360,000 compounds, 4.4% hits | AID 504333, 2011; further: nearly all actives have a fitted effect of over 60% in size
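AlphaScreen displacement of biotin-H3(5-23)K14Ac peptide (50 nM final) from BAZ2B (50 nM final) in PBS pH 7.4, 0.01% Tween-20; complex preformed 30 min RT, then compounds (top 110 uM) 30 min RT, beads 20 min dark.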
HP1b binding inh – HTS for Inhibitors of HP1-beta Chromodomain Interactions with Methylated Histone Tails; AID 540317, 2011; Potency, µM (series often up to 114 µM), hits mostly inhibitors; AlphaScreen HP1-beta / biotin-H3K9me3 peptide binding; 390,000 compounds, 0.56% hits; Chromobox protein homolog 1 (Homo sapiens), P83916; further: nearly all actives have a fitted effect of over 70% in size
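AlphaScreen: HP1-beta (50 nM) preformed 30 min with biotin-H3(1-18)K9me3 peptide (50 nM) in PBS pH 7.4, 0.01% Tween-20. Compound added for 30 min at RT, then streptavidin donor/nickel chelate acceptor beads (10 ug/mL) for 30 min.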
JMJD2A Tudor – qHTS Assay for Inhibitors of JMJD2A-Tudor Domain; AlphaScreen JMJD2A-Tudor / H3K4me3 peptide binding; Lysine-specific demethylase 4A (Homo sapiens), O75164; Potency, µM (top dose mostly 114 µM), most hits filed as inhibitors; 390,000 compounds, 4.4% hits; further: nearly all actives have a fitted effect of over 50% in size
CtBP-E1A blk – qHTS Assay for Inhibitors of the CtBP/E1A Interaction | CtBP / adenovirus E1A interaction (AlphaScreen) | AlphaScreen GST-E1A/His-CtBP binding, 1536-well; stronger effect = lower value | activity change, % (no concentration beside the values) | 340,000 compounds, 0.49% hits | AID 651724, 2012; in the data active means activity change below about -65%; inconclusive means mostly about -30% to -63%
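Protein mix (5X: 125 nM each GST-E1A, His-CtBP) was incubated with pinned compound 2 h at 37 deg C in dark, in 50 mM Tris pH 8.0 buffer with 300 mM NaCl. Glutathione donor and nickel acceptor beads followed; AlphaScreen signal read after 1 h.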
TDP1 block – qHTS Assay for Inhibitors of Tyrosyl-DNA Phosphodiesterase (TDP1). Tyrosyl-DNA phosphodiesterase 1 (Homo sapiens), Q9NUW8. recombinant TDP1, AlphaScreen DNA substrate cleavage. Potency, µM (titrated, usually from 130 µM), usual class: inhibitors. 350,000 compounds, 0.28% hits. AID 485290, 2010; further: nearly all actives have a fitted effect of over 40% in size
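Here, a 5' biotin and 3' phosphotyrosine-FITC DNA oligonucleotide reports Tdp1 activity: intact substrate bridges AlphaScreen beads, while cleavage leaves a 3' phosphate and drops signal. All incubations at room temperature.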
Each line names hits and unclear results; the compound was inactive in the other large screens. Rows were chosen to be rich in hits. Some 5.3% of all compounds tested hit in one or more screens of this group. Unless noted, the call rests on the fitted dose curve; in most records, active means well fitted inhibition curve with a large enough effect; inconclusive means small, poorly fitted or top-dose-only effect; inactive means no such curve, though single readings can be large or run the other way.

COc1cc(C(=O)NCC(=O)NC(C)c2ccc(-n3ccnc3)cc2)cc(OC)c1OC (stereo not drawn)	none
O=c1c2ccccc2cnn1Cc1n[nH]c(=S)n1-c1ccc(F)cc1	JMJD2A Tudor 6.31µM
CC(=O)OCC1OC(n2ccc3ccccc32)C(OC(C)=O)C(OC(C)=O)C1OC(C)=O (stereo not drawn)	none
Cc1cccc(CC(=O)N2CC(=O)Nc3ccc(Br)cc3C2c2ccc(F)cc2)c1 (stereo not drawn)	none (no result: Six1-Eya2 blk, CtBP-E1A blk)
COc1ccc(NC(=O)CNC(c2ccccc2)c2ccccc2)cc1	BAZ2B block 79.4µM, HP1b binding inh inconclusive, JMJD2A Tudor 20µM (no result: CtBP-E1A blk, TDP1 block)
NS(=O)(=O)c1ccc(CNC(=O)/C=C/c2ccco2)cc1	BAZ2B block 56µM, HP1b binding inh inconclusive, JMJD2A Tudor inconclusive (no result: TDP1 block)
CCC(CO)Oc1cc(NCc2ccc(Cl)cc2)c2ncn(C(C)C)c2c1 (stereo not drawn)	JMJD2A Tudor 50µM (no result: BAZ2B block)
COc1ccccc1C=CC(=O)C=Cc1ccccc1OC	none (no result: BAZ2B block, TDP1 block)
C=CCn1c(C(C)NC(=O)c2ccc(C)cc2)n[nH]c1=S (stereo not drawn)	JMJD2A Tudor 8.9µM
CCCCCCCCC(=O)N/N=C(\C)c1cccnc1	JMJD2A Tudor 89.1µM
Nc1[nH]n(-c2ccccc2)c(=O)c1N=Nc1ccc2c(c1)OCCO2	Six1-Eya2 blk -69, BAZ2B block 10µM, HP1b binding inh 45µM, JMJD2A Tudor 20µM
COc1cccc(C(=O)Nc2ccc3nc(N4CCC(C)CC4)cc(C)c3c2)c1	none (no result: Six1-Eya2 blk, CtBP-E1A blk)
CC(C(=O)Nc1ccc(C(N)=O)cc1)N1C(=O)c2ccccc2S1(=O)=O (stereo not drawn)	none
CCc1cc(=O)[nH]c(SCc2nc(-c3ccc(C(F)(F)F)cc3)no2)n1	none (no result: Six1-Eya2 blk, CtBP-E1A blk)
c1ccc(-c2nc(NCCCn3ccnc3)c3oc4ccccc4c3n2)cc1	Six1-Eya2 blk inconclusive, BAZ2B block 45µM, JMJD2A Tudor inconclusive, CtBP-E1A blk -68
O=C(O)COc1ccccc1/C=N/NC(=O)c1cccc(S(=O)(=O)Nc2cccc(Cl)c2)c1	Six1-Eya2 blk inconclusive, CtBP-E1A blk -71.1
Cc1ccc(-n2c(Cn3ncc4ccccc4c3=O)n[nH]c2=S)cc1	BAZ2B block inconclusive, JMJD2A Tudor 8.91µM
CCOC(=O)c1nnc2ccnn2c1N	JMJD2A Tudor 89.1µM
CCC(CO)Oc1cc(NCc2ccc(OC)cc2)c2ncn(C(C)C)c2c1 (stereo not drawn)	BAZ2B block inconclusive
O=C(CCCN1C(=O)/C(=C/c2ccccc2)SC1=S)Nc1cccc(O)c1	BAZ2B block inconclusive, JMJD2A Tudor inconclusive (no result: CtBP-E1A blk)
COC(=O)c1ccc(N=Nc2ccccc2)cc1	BAZ2B block 13µM, HP1b binding inh inconclusive, JMJD2A Tudor inconclusive
O=C(CSc1n[nH]c(-c2ccncc2)n1)Nc1ccccc1	none
O=C1NC(=S)S/C1=C\c1cc(Cl)ccc1Cl	JMJD2A Tudor inconclusive (no result: BAZ2B block, TDP1 block)
O=C1CCN(C(=O)c2cccs2)c2ccccc21	none
CC(C)=CCN1CCN(Cc2cccnc2)CC1CCO (stereo not drawn)	none
COc1ccc(C(Nc2ccccn2)c2ccc3ccc(C)nc3c2O)cc1C (stereo not drawn)	BAZ2B block inconclusive, JMJD2A Tudor inconclusive (no result: Six1-Eya2 blk, CtBP-E1A blk, TDP1 block)

Screens as filed in PubChem BioAssay.
